Gal4-VP16 FLuc: counter-screen for ROR gamma inhibitors: Gal4-VP16 reporter. Drosophila S2 Gal4-VP16 UAS-luciferase, luminescence, 20 h. Potency, µM (highest dose often 53.6 µM), inactives show top-dose activity, negative = inhibition, actives largely listed as inhibitors. 310,000 compounds, 3.5% hits. AID 2546;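 further: Gal4-VP16 expression switched on by copper sulfate through the metallothionein promoter; nearly all actives have a fitted effect of over 50% in size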
RORg inh: ROR gamma (mouse) transcription inhibition; Drosophila S2 Gal4-RORgamma UAS-luciferase reporter, 20 h; Potency, µM (titrated, usually from 53.6 µM), for the others: at the top dose activity change, negative = inhibition, most hits filed as inhibitors; 310,000 compounds, 5.4% hits; further: nearly all actives have a fitted effect of over 60% in size
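Stable Schneider cell line, Gal4 DNA-binding domain fused to ROR gamma, UAS-luciferase. Cmpd 1 hr RT → CuSO4 700 uM final → 20 hr RT → luciferase reagent 10 min → luminescence.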
TDP1 inh: TDP1 (human) enzyme inhibition. Potency, µM (highest dose often 130 µM), for inactives: top-dose activity change, negative = inhibition, hits mostly inhibitors. recombinant TDP1, AlphaScreen DNA substrate cleavage. 350,000 compounds, 0.28% hits. AID 485290; further: nearly all actives have a fitted effect of over 40% in size
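Recombinant human Tdp1 (E. coli-expressed, 1 nM final) preincubated with compounds 15 min at room temperature, then 5'-biotin/3'-phosphotyrosine-FITC DNA substrate (15 nM final) added for 5 min. AlphaScreen beads (10 ug/ml final) added 10 min; cleavage lowers signal.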
TDP1 cell CPT: growth inhibition of DT40 Tdp1-/-;hTDP1 cells with camptothecin (screen for TDP1 inhibitors); AID 686979; Potency, µM (highest dose often 46.2 µM), inactives show top-dose activity change, negative = growth inhibition, actives largely listed as inhibitors; chicken DT40 Tdp1-/-;hTDP1 cells + 20 nM CPT, ATP luminescence, 48 h; 420,000 compounds, 12% hits; further: nearly all actives have a fitted effect of over 55% in size
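Chicken DT40 Tdp1-/- cells stably complemented with human TDP1 were seeded at 400 cells/well in medium containing 20 nM camptothecin, exposed to pin-transferred compounds, and grown at 37 °C for at least 48 hr. Viability was read as ATP luminescence.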
TDP1 cell noCPT: qHTS for Inhibitors of human tyrosyl-DNA phosphodiesterase 1 (TDP1): qHTS in cells in absence of CPT; Potency, µM (doses to about 46.2 µM), inactives show at the top dose activity change, negative = growth inhibition, actives largely listed as inhibitors; 420,000 compounds, 15% hits; AID 686978, 2013; DT40 Tdp1-/- hTDP1 cells, no CPT, ATP luminescence, 48 h; further: nearly all actives have a fitted effect of over 55% in size
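Seeded 400 DT40-hTDP1 cells/well (vehicle DMSO, no 20 nM CPT); pinned compounds; ≥48 hr at 37 °C; CellTiter-Glo luminescence as viability measure.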
An asterisk follows results filed as active; ? = inconclusive; . = not tested or not shown; [ ] = another dose, or the depositor's remark. Sampled rows, rich in hits. Any-hit rate of the full collection: about 19%. The call rests on the fitted dose curve; in most records, active means well fitted curve in the direction sought with a large enough effect; inconclusive means small, poorly fitted or top-dose-only effect, or another doubt; inactive means no such curve, though single readings can be large; an effect the other way counts as inactive or inconclusive. On the % scale 0 is the no-effect control and ±100 the full control effect; potency means the concentration at half of the fitted maximal effect.

SMILES | Gal4-VP16 FLuc | RORg inh | TDP1 inh | TDP1 cell CPT | TDP1 cell noCPT
Cc1ccnc(N2CCCC(C(=O)Nc3ccc(C)c(C)c3)C2)n1 (configuration not stated) | 1.1% | 0.2% | . | 9.2µM* | ?
CCCCNCc1ccc(OCc2ccc(Cl)nc2)c(OC)c1 | -12.0% | -5.0% | . | 10.6% | -1.8%
CCCc1cc(N2CCOCC2)n2nc(C)c(-c3ccccc3)c2n1 | 0.3% | 0.3% | . | ? | -27.7%
O=C(Nc1ncccc1O)c1cccc(S(=O)(=O)N2CCCC2)c1 | . | . | . | -14.1% | -2.7%
COc1cc(Cl)c(NC(=O)CN(C)S(=O)(=O)c2ccc3[nH]c4c(c3c2)CCCC4)c(OC)c1 | . | . | 2.5% | 23.1µM* | 18.4µM*
COc1ccc(-c2oc(=O)c3cc(OC)c(OC)cc3c2C#C[C@]2(O)CC[C@H]3[C@@H]4CCc5cc(OC)ccc5[C@H]4CC[C@@]32C)cc1 | . | . | -0.1% | ? | 16.4µM*
CCOc1ccc(CNC(=O)C2CCN(c3nnc(C)c4c(C)n(-c5ccc(C)cc5)nc34)CC2)cc1 | ? | ? | ? | 8.2µM* | 23.1µM*
COc1ccc2cc3c(N)nn(C(=O)C4CCC(C(C)(C)C)CC4)c3nc2c1 (configuration not stated) | ? | ? | 5.3% | 9.2µM* | 18.4µM*
C[C@@H]1COC(=O)[C@H](CC(=O)OC(C)(C)C)C/C=C\C[C@H](CC(=O)N(CCO)Cc2ccccc2)C(=O)N1 | . | . | 1.3% | -15.1% | -15.8%
COCCCNC(=O)C1CC(=O)OC1c1ccc(OC)c(OC)c1 (configuration not stated) | 14.0% | -2.6% | 4.0% | -0.3% | -22.5%
COc1ccc(OC)c(NC(=O)C2=C(C)Nc3ncnn3C2c2cccs2)c1 (configuration not stated) | -10.6% | 3.6% | 3.1% | -23.8% | -35.0%
Cc1ccc(C(=O)Nc2ccc3c(c2)OCCO3)c(C)c1 | 4.47µM* | 3.16µM* | . | ? | ?
Cc1ccc(CN(Cc2ccco2)c2cnc(S(C)(=O)=O)nc2C(=O)Nc2ccc(Br)cc2)o1 | . | . | 7.8% | 18.4µM* | ?
Cc1noc(C)c1S(=O)(=O)N(C)C[C@H]1OCc2cnnn2CCCC(=O)N([C@H](C)CO)C[C@H]1C | . | . | . | 9.1% | 0.9%
CCN(C(=O)COC(=O)c1cc(S(=O)(=O)N2CCOCC2)c(Cl)cc1Cl)C1CCS(=O)(=O)C1 (configuration not stated) | -17.0% | 14.1% | -2.5% | 7.6% | -2.0%
CCOC(=O)c1sc(=S)n(CC)c1NC(=O)CC | 1.1% | 8.5% | 2.0% | -15.3% | -6.5%
COc1c(F)c(F)cc2c(=O)c(C(=O)O)cn(C3CC3)c12 | 10.0% | -2.2% | . | 2.0% | -16.8%
COCCOC1CCN(Cc2cn(Cc3ccccc3)nc2-c2cc3ccccc3o2)CC1 | 13.3% | 6.1% | 3.6% | ? | 16.4µM*
C=C1CCC[C@]2(C)C[C@H]3OC(=O)C(CN(C)CC(OC)OC)[C@H]3CC12 (some centres not stated) | 7.2% | 27.3% | . | ? | ?
COC(=O)c1cc(N2C(=O)C3C(C2=O)C2(C)C=CC3(C)O2)ccc1Cl (configuration not stated) | 5.62µM* | 3.55µM* | 2.1% | . | .
Cc1ccccc1CN1CCC(CNc2ncnc3onc(-c4ccc(Cl)cc4)c23)CC1 | . | . | 1.1% | ? | 16.4µM*
CC(N=C(NC#N)Nc1ccncc1)C(C)(C)C (configuration not stated) | -7.9% | 10.8%[10 µM] | -10.4%[56.1 µM] | ? | ?
COc1cc(C=c2c3ccccc3n3c2cc(-c2ccccc2)[n+]3C)cc(OC)c1OC | . | . | . | 5.17µM* | 4.61µM*
Cc1ccc(C(=O)Nc2nnc(COCCO)s2)cc1 | . | . | . | -17.2% | 13.1%
Cc1ccc2cc3c(N)nn(C(=O)c4cccc(F)c4)c3nc2c1 | . | . | 3.8% | ? | 7.31µM*
O=C1C2C3C=CC(CNS(=O)(=O)c4ccccc4)(O3)C2C(=O)N1c1ccc(Cl)cc1 (configuration not stated) | ? | -106.0% | 8.1% | 25.9µM* | ?
CC(C)=NNc1nc(-c2ccc(N3C(=O)CCC3=O)cc2)cs1 | -10.6% | -24.7% | 2.6% | 4.8% | ?
COc1cccc(CN2CCN(Cc3cc(OC)c(OC)c(OC)c3)CC2)c1OC | -14.3% | 3.7% | 5.9% | ? | ?

Screening results (PubChem BioAssay)
